Experimental data as given in PubChem BioAssay (NCATS).
“And” between values parts separate entries of the source, which are not always exact repeats. Equal entries are not always repeated. Records with an inconclusive call do not appear. The source made the active and inactive calls. Unless noted, calls come from the whole dose curve; as a rule, active = well fitted curve in the direction sought with a large enough effect; inconclusive = small, poorly fitted or top-dose-only effect, or another doubt; inactive = no such curve, though single readings can be large; an effect the other way counts as inactive or inconclusive.

Tests used:
[1] = Cell Viability - BJ (AID 421; calls by dose curve;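 note: potency is the fitted concentration of half-maximal effect; cells exposed to compound for 40 hours at 37 °C before readout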); conditions: BJ fibroblast viability, qHTS
Procedure, shortened: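 Normal human BJ foreskin fibroblasts, 1500/well in complete medium, treated 40 hr at 37 °C. Cellular ATP by CellTiter-Glo luminescence; normalized to DMSO and 100 uM tamoxifen, AC50 from Hill fit.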

[2] = Cellular Toxicity (caspase-3) HepG2 (AID 654); conditions: HepG2 caspase-3 activation, luminescence, 0% = DMSO only, 100% = tamoxifen; series mostly up to 92.2 µM;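 note: cells exposed to compound for 16 hours before reading; 0% = DMSO alone and 100% = caspase signal from 100 µM tamoxifen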
Procedure, shortened: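 HepG2 cells (1500/well) in complete medium were treated with compounds for 16 hr at 37 °C. Caspase-3/7 activity was then read as luminescence from peptide-aminoluciferin cleavage. AC50 came from Hill fits, normalized to DMSO and 100 uM tamoxifen.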

[3] = Cellular Toxicity (caspase-3) BJ (AID 658); conditions: BJ fibroblasts, luminescence, normalized: DMSO 0%, staurosporine 100%; series mostly up to 91.7 µM
Procedure, shortened: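 Luminescent aminoluciferin-substrate cleavage reports caspase 3/7 activity in normal human BJ fibroblasts after 16 hr compound exposure at 37 °C. Normalized to DMSO (basal) and 10 uM staurosporine (100%); AC50 from Hill fit of concentration-response.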

[4] = Cellular Toxicity (caspase-3) MRC-5 (AID 659); conditions: MRC-5 cells, luminescence, normalized: DMSO 0%, 10 µM staurosporine 100%; series mostly up to 91.7 µM
Procedure, shortened: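 Luminescence from caspase-cleaved aminoluciferin substrate (Caspase-Glo 3/7, 1 hr RT) reports caspase 3/7 activity in MRC-5 lung fibroblasts after 16 hr compound exposure. Normalized to DMSO basal and 10 uM staurosporine as 100%; AC50 from Hill fits.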

[5] = Cellular Toxicity (caspase-3) Hek293 (AID 664); conditions: HEK293 caspase-3 activation, DMSO = 0%, 100 µM tamoxifen = 100%; at 92.2 µM (top of the series);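 note: cells exposed to compound for 16 h at 37 °C before readout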
Procedure, shortened: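 HEK293 cells were exposed to compounds in complete medium for 16 hr at 37 °C, then caspase-3/7 activity was read by Caspase-Glo 3/7 luminescence after 20 min at room temperature. Data normalized to DMSO and 100 uM tamoxifen; AC50 from Hill fits.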

[6] = Cellular Toxicity (caspase-3) N2a (AID 665); conditions: N2a cells, luminescence, normalized: DMSO 0%, 10 µM staurosporine 100%; series mostly up to 92.2 µM;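 note: compound exposure lasted 16 h at 37 °C before readout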
Procedure, shortened: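 Mouse N2a neuroblastoma cells (1500/well) were treated with compounds for 16 h at 37 °C, then caspase-3/7 activity was read by Caspase-Glo luminescence after 1 h at room temperature. Data were normalized to DMSO and 10 uM staurosporine; AC50 from Hill fits.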

[7] = Cellular Toxicity (caspase-3) NIH 3T3 (AID 666); conditions: NIH 3T3 caspase-3 activation, apoptosis/toxicity; series mostly up to 92.2 µM;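 note: caspase signal read after 16 h compound exposure; 0% = DMSO basal and 100% = 100 µM tamoxifen stimulation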
Procedure, shortened: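 Mouse NIH 3T3 fibroblasts (1000 cells/well) were treated with compound for 16 hr at 37°C in complete medium; caspase-3/7 activity was read by Caspase-Glo luminescence. Normalized to DMSO and 100 uM tamoxifen; AC50 from Hill fits.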

[8] = Cell Viability - LYMP2-001 (AID 921); conditions: LYMP2-001 lymphoblastoid cell viability; series mostly up to 92.2 µM;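 note: 0% = DMSO only and full inhibition = tetraoctylammonium bromide control wells; nearly all actives have a fitted effect of over 70% in size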
Procedure, shortened: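 Human lymphoblastoid LYMP2-001 cells, 2500 per well, in complete medium, treated 24 h at 37 C. Viability from cellular ATP by CellTiter-Glo luminescence; AC50 from Hill-equation fits of qHTS concentration-response.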

[9] = MultiTox-Fluor Cytotoxicity Assay - LYMP1-001 - Dead Cells (AID 946); conditions: LYMP1-001 lymphoblastoid cells, dead-cell protease fluorescence; series mostly up to 92.2 µM;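 note: 0% = DMSO and 100% = tetraoctylammonium bromide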
Procedure, shortened: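 LYMP1-001 lymphoblastoid cells (2500/well) treated 16 h at 37 C. Dead-cell protease cleavage of bis-AAF-R110 read at Ex/Em 485/520. Normalized to DMSO and 15 uM tetraoctylammonium bromide; AC50 from Hill fits.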

[10] = MultiTox-Fluor Cytotoxicity Assay - LYMP1-002 - Live Cells (AID 955); conditions: LYMP1-002 lymphoblastoid live-cell protease fluorescence viability; series mostly up to 46.1 µM; note: % is set by controls: 0 for no effect and ±100 for the full control effect
Procedure, shortened: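 Human lymphoblastoid LYMP1-002 cells, 2500/well in complete medium, rested 5 hr at 37 C, then exposed to compounds for 16 hr at 37 C. Live-cell protease cleavage of GF-AFC read by fluorescence (Ex/Em 405/510) after 60 min at room temperature; AC50 from Hill fits.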

[11] = MultiTox-Fluor Cytotoxicity Assay - LYMP1-003 - Dead Cells (AID 961); conditions: LYMP1-003 lymphoblastoid cells, dead-cell protease fluorescence; series mostly up to 92.2 µM;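 note: 0% = DMSO and 100% = tetraoctylammonium bromide; nearly all actives have a fitted effect of over 70% in size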
Procedure, shortened: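 LYMP1-003 human lymphoblastoid cells (2500/well) exposed to compound 16 h at 37 C in complete medium; dead-cell protease read with bis-AAF-R110 fluorescence (Ex/Em 485/520) after 60 min at room temperature. Normalized to DMSO and 15 uM tetraoctylammonium bromide; AC50 from Hill fit.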

[12] = MultiTox-Fluor Cytotoxicity Assay - LYMP1-003 - Live Cells (AID 962); conditions: LYMP1-003 lymphoblastoid cells, MultiTox-Fluor live-cell protease fluorescence; series mostly up to 92.2 µM;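 note: 0% = DMSO only and full loss = 92 µM tetraoctylammonium bromide; cytotoxic hits lower the live-cell protease signal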
Procedure, shortened: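 LYMP1-003 human lymphoblastoid cells (2500/well) in complete medium were preincubated 5 hr at 37 C, then exposed to compounds for 16 hr at 37 C. Live-cell protease cleavage of GF-AFC read by fluorescence (Ex/Em 405/510); AC50 from Hill fits.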

[13] = Cell Viability - LYMP2-021 (AID 974); conditions: LYMP2-021 lymphoblastoid cells viability; series mostly up to 92.2 µM;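 note: compound exposure lasts 24 hours at 37 °C; % is set by controls: 0 for no effect and ±100 for the full control effect; nearly all actives have a fitted effect of over 55% in size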
Procedure, shortened: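 Human lymphoblastoid cells (2500/well) were preincubated 5 hr at 37 C, then exposed to compounds for 24 hr at 37 C in complete medium. Intracellular ATP was read by CellTiter-Glo luminescence; AC50 came from Hill-equation fits of concentration-response data.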

[14] = Cell Viability - LYMP2-025 (AID 976); conditions: LYMP2-025 lymphoblastoid cell viability; series mostly up to 92.2 µM;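 note: plate controls were DMSO only for no effect and tetraoctylammonium bromide control for full effect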
Procedure, shortened: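 Human lymphoblastoid LYMP2-025 cells (2500/well) were pre-incubated 5 hr at 37 C, then treated with compounds for 24 hr at 37 C in complete medium. Viability was read as intracellular ATP by CellTiter-Glo luminescence; AC50 from Hill fits.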

[15] = Cell Viability - LYMP2-006 (AID 978); conditions: LYMP2-006 lymphoblastoid cell viability, qHTS; series mostly up to 92.2 µM; note: % is set by controls: 0 for no effect and ±100 for the full control effect; nearly all actives have a fitted effect of over 60% in size
Procedure, shortened: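 Human lymphoblastoid cells (LYMP2-006), 2500/well in complete medium, were treated with compound for 24 hr at 37 C. Cellular ATP was read by CellTiter-Glo luminescence after 30 min, and AC50 values came from Hill-equation fits of concentration-response data.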

[16] = Cell Viability - LYMP1-002 - Assay at 24 hr (AID 993); conditions: LYMP1-002 lymphoblastoid cells viability; series mostly up to 92.2 µM; note: % is set by controls: 0 for no effect and ±100 for the full control effect
Procedure, shortened: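 Human lymphoblastoid LYMP1-002 cells, 2500/well in complete medium, were treated with compounds for 24 h at 37 C; intracellular ATP was read by CellTiter-Glo luminescence. AC50 values came from Hill-equation fits of qHTS concentration-response data.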

[17] = Cell Viability - LYMP1-002 - Assay at 40 hr (AID 994); conditions: LYMP1-002 lymphoblastoid cell viability; series mostly up to 92.2 µM;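 note: 0% = DMSO only and full inhibition = 92 µM tetraoctylammonium bromide; nearly all actives have a fitted effect of over 60% in size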
Procedure, shortened: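 Human lymphoblastoid cells, 2500/well in complete medium, were preincubated 5 hr at 37 C, then exposed to compounds for 40 hr at 37 C. Intracellular ATP was read by CellTiter-Glo luminescence after 30 min at room temperature; AC50 from Hill-equation fits.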

[18] = qHTS Assay for Identification of Small Molecule Inducers of Hypoxia Response (AID 2120; active = well fitted curve in the direction sought with a large enough effect in the signal ratio, with a control signal flat, not every such curve was filed as active; the % refers to the signal ratio; note: 0% is about no effect); conditions: hypoxia response reporter cells, beta-lactamase ratio readout; series mostly up to 104 µM
Procedure, shortened: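 HRE-beta-lactamase reporter in CellSensor HRE-bla ME-180 cells, 2500 cells/well in Opti-MEM with 0.5% dialyzed FBS; compounds tested as titration series, 17 h at 37 degrees C. CCF4 substrate 2.5 h at room temperature; AC50 from 460/530 nm ratio.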

[19] = molecular target: Peroxisome proliferator-activated receptor alpha (Homo sapiens) (UniProt Q07869); test: qHTS assay for small molecule agonists of the peroxisome proliferator-activated receptor alpha (PPARalpha) signaling pathway (AID 651778); conditions: PathHunter PPARalpha complementation, chemiluminescence, 6 h; hits give high values; note: % of control where 0% means no effect
Procedure, shortened: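 Cells plated at 2,000/well and held overnight at 37 C, 5% CO2, then compound added by pin tool for 6 hr; after PathHunter detection reagent and 60 min at room temperature, chemiluminescence from enzyme complementation was read.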

[20] = qHTS assay for cell viability of the p53RE-bla HCT-116 cell line (AID 743292); conditions: p53RE-bla HCT-116 viability, ATP luminescence, 16 h; series mostly up to 95 µM; note: % is set by controls: 0 for no effect and ±100 for the full control effect; nearly all actives have a fitted effect of over 55% in size
Procedure, shortened: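 Quantitative high-throughput format: compounds in DMSO were pinned onto p53RE-bla HCT-116 cells (4,000/well) and incubated 16 h at 37 C. Total intracellular ATP, read by CellTiter-Glo luminescence, reflects viable cell number.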

Chain of Peroxisome proliferator-activated receptor alpha (Homo sapiens) (Q07869 whole entry, looked up): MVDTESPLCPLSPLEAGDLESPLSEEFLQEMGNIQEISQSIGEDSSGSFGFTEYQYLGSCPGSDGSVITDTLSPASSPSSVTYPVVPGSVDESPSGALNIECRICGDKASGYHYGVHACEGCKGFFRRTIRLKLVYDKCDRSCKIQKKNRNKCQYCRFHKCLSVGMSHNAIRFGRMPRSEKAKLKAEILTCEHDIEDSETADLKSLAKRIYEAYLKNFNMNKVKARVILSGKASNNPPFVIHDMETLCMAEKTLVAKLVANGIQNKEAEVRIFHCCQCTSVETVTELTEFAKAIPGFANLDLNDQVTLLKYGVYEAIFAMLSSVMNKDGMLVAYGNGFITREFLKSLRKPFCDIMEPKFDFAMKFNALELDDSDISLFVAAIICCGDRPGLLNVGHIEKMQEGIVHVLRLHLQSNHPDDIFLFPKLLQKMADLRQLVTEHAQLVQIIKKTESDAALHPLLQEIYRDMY

O=[N+]([O-])c1ccc(Cl)cc1
inactive: Potency [1] > 92 µM | outcome [2] | outcome [3] | outcome [4] | caspase-3 activation [5] -0.181% | outcome [6] | Potency [7] | Potency [8] | outcome [9] | outcome [10] | Potency [11] | outcome [12] | Potency [13] | Potency [14] | Potency [15] | Potency [16] | Potency [17] | Potency [18] | max response [19] -4.31% and 0.471% | Potency [20]

ClC=CCl
inactive: Potency [1] > 92 µM | outcome [2] | outcome [3] | outcome [4] | caspase-3 activation [5] -1.83% | outcome [6] | Potency [7] | Potency [8] | outcome [9] | outcome [10] | Potency [11] | outcome [12] | Potency [13] | Potency [14] | Potency [15] | Potency [16] | Potency [17] | Potency [18] | max response [19] -2.13% | Potency [20]

C=CCCC#N
inactive: Potency [1] > 92 µM | outcome [2] | outcome [3] | outcome [4] | caspase-3 activation [5] -0.209% | outcome [6] | Potency [7] | Potency [8] | outcome [9] | outcome [10] | Potency [11] | outcome [12] | Potency [13] | Potency [14] | Potency [15] | Potency [16] | Potency [17] | Potency [18] | max response [19] -3.78% | Potency [20]

CCSC(=O)N1CCCCCC1
inactive: Potency [1] > 92 µM | outcome [2] | outcome [3] | outcome [4] | caspase-3 activation [5] 2.55% | outcome [6] | Potency [7] | Potency [8] | outcome [9] | outcome [10] | Potency [11] | outcome [12] | Potency [13] | Potency [14] | Potency [15] | Potency [16] | Potency [17] | Potency [18] | max response [19] 3.66% and -1.17% | Potency [20]

N#C/C(N)=C(/N)C#N
inactive: Potency [1] > 92 µM | outcome [2] | outcome [3] | outcome [4] | caspase-3 activation [5] -2.4% | outcome [6] | Potency [7] | Potency [8] | outcome [9] | outcome [10] | Potency [11] | outcome [12] | Potency [13] | Potency [14] | Potency [15] | Potency [16] | Potency [17] | Potency [18] | max response [19] -0.162% | Potency [20]

BrC(Br)Br
inactive: Potency [1] > 92 µM | outcome [2] | outcome [3] | outcome [4] | caspase-3 activation [5] -0.311% | outcome [6] | Potency [7] | Potency [8] | outcome [9] | outcome [10] | Potency [11] | outcome [12] | Potency [13] | Potency [14] | Potency [15] | Potency [16] | Potency [17] | Potency [18] | max response [19] -7% | Potency [20]

CC(C)OS(C)(=O)=O
inactive: Potency [1] > 92 µM | outcome [2] | outcome [3] | outcome [4] | caspase-3 activation [5] -0.589% | outcome [6] | Potency [7] | Potency [8] | outcome [9] | outcome [10] | Potency [11] | outcome [12] | Potency [13] | Potency [14] | Potency [15] | Potency [16] | Potency [17] | Potency [18] | max response [19] -9.26% | Potency [20]
